The text below walks through data of PubChem BioAssay AID504332 (National Center for Advancing Translational Sciences (NCATS), 2011).

Values joined by “and” are separate entries in the source; they are usually repeats but may differ in a detail not shown here. Equal values may be shown once. The whole screen tested about 350,000 compounds, of which about 31,000 (8.9%) were called active. A call without a number means that no potency is given here. About 15% were inconclusive and are not listed. The sample holds actives, similar compounds and a random draw of the others, so the mix is not that of the screen. The call rests on the fitted dose curve; in most records, active means well fitted inhibition curve with a large enough effect; inconclusive means small, poorly fitted or top-dose-only effect; inactive means no such curve, though single readings can be large or run the other way. Where a structure was tested more than once in an assay, its records may differ in their call.
Potency means the concentration at half of the fitted maximal effect.

In the experiment the target is Histone-lysine N-methyltransferase EHMT2 (Homo sapiens) (UniProt Q96KQ7). As to the kind of experiment: qHTS Assay for Inhibitors of Histone Lysine Methyltransferase G9a. Further: nearly all actives have a fitted effect of over 75% in size. Conditions: G9a H3K9 monomethylation, AlphaScreen, 2 h; series mostly up to 102 µM. The method in brief: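 AlphaScreen read-out: biotin-H3K9 peptide (500 nM) methylation by 20 nM enzyme with 20 uM SAM, 2 h at room temperature after 15 min compound preincubation; anti-monomethyl H3K9 antibody plus donor/acceptor beads, 10 min dark.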
Sequence of Histone-lysine N-methyltransferase EHMT2 (Homo sapiens) (Q96KQ7 913-1193 limits assumed): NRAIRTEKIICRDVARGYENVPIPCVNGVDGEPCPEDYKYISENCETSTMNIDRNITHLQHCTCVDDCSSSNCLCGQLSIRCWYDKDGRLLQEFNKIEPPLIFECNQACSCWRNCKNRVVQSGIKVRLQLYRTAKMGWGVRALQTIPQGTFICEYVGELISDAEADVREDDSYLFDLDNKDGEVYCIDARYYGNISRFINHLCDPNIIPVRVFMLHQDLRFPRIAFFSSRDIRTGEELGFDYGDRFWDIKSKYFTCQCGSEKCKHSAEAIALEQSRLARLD
Background: qHTS replaces the single test concentration by a dilution series.
Turning to `CCOP(=O)(OCC)C(NC(=O)NC)C(N)=O` (stereo not given), the activity, negative = inhibition result is “inactive”. With `COc1ccccc1N=Nc1c(O)[nH]c(=S)[nH]c1=O`, the Potency was 39.8 µM (active).

On to `Cc1cc(C(=O)OCC(=O)Nc2c(F)cccc2F)c(C)n1C1CC1`, for which the activity, negative = inhibition result is “inactive”. With `CC[N+](C)(CC)CCC[n+]1c(-c2ccccc2)c2cc(N)ccc2c2ccc(N)cc21`, the Potency is 5.01 µM (active). For `CCCCCCN=C(CC)c1c(O)n(CCCC)c(=O)[nH]c1=O`, the activity, negative = inhibition was -24.6% [at 12.7 µM] (inactive). The same measure, in the same setting: the result for `NC[C@H](O)c1ccc(O)cc1` reads 24.2% [at 21.5 µM] (inactive); that for `O=C(CCC(=O)N1C[C@H]2C[C@@H](C1)c1cccc(=O)n1C2)NCc1ccccc1C(F)(F)F`, 12.2% [at 0.501 µM] (inactive); that for `CC1=C2C(=O)C3C(CC=C4CC(OC5OC(O)C(O)C(O)C5CO)CCC43C)C2CCC12OC1CC(C)CNC1C2C` (stereo not given), “inactive”. As for `O=S(=O)(Nc1ccc2[nH]ncc2c1)c1ccccc1Cl`, the Potency is 22.4 µM (active). As to `CC(Cc1cccs1)NCc1ccc(Cl)cc1` (stereo not given), the activity, negative = inhibition entry was “inactive”.

For `Cc1ccc(-c2nn(CCC#N)cc2C(=O)O)cc1C`, the activity, negative = inhibition entry was “inactive”. For the compound `COC(=O)C1=C(c2ccc3ccccc3c2)C[C@@H]2CC[C@H]1N2C(=O)NCCO`, the activity, negative = inhibition was 26.7% [at 2.33 µM] (inactive). The same measure, in the same setting: with `Cc1ccc(C2CN(C)CC2C(=O)c2ccc(F)cc2)cc1` (stereo not given) the entry was “inactive”; with `Cc1ccc(N2C(=O)NC(=O)C(CCc3ccncc3)(Cc3cccc(Cl)c3Cl)C2=O)cc1` (stereo not given), “inactive”; with `CCOC(=O)CC1=C(C(=O)OCC)C2(C(=O)N1)C(C(=O)OC)=C(N)Oc1ccccc12` (stereo not given), “inactive”.

On to `Cc1ccc(-n2c(O)c(C=NCC3CCCO3)c(=O)[nH]c2=O)c(C)c1` (stereo not given), for which the activity, negative = inhibition is 48.7% [at 12.7 µM] (inactive).

On to `O=c1c2ccccc2nc(-c2ccc(Cl)cc2Cl)n1-c1ccncc1`, for which the activity, negative = inhibition entry is “inactive”. In the case of `O=c1c2ccccc2nc(-c2ccccc2)n1-c1ccccn1`, the activity, negative = inhibition was 0.769% [at 0.501 µM] (inactive).

Take `O=C(O)COc1ccccc1/C=C1\C(=O)NC(=O)N(CCC2=CCCCC2)C1=O`: the Potency was 50.1 µM (active). On to `COc1ccc(C(=O)C2CCCN(Cc3ccc(C)s3)C2)cc1OC` (stereo not given), for which the activity, negative = inhibition result was “inactive”. Same read-out and setting: with `CCOC(=O)c1c(N)n(Cc2ccccc2)c2nc3ccccc3nc12` the entry was “inactive”; with `CC(=O)NBr`, “inactive”.

Take `Cc1c(C(=O)O)cccc1-n1c(C)cc(/C=C2\C(=O)NC(=O)N(c3ccc4c(c3)OCO4)C2=O)c1C`: the Potency is 28.2 µM (active).

As for `O=C1NC(=O)N(c2ccc(F)cc2)C(=O)/C1=C/c1ccc2c(c1)CCCN2Cc1ccccc1`, the Potency was 12.6 µM (active). Turning to `COc1ccc(CCn2c(O)c(C=NC3CC3)c(=O)[nH]c2=O)cc1OC`, the activity, negative = inhibition entry was “inactive”. Consider `COc1cccc(N2C(=O)NC(=O)/C(=C\c3ccc([N+](=O)[O-])s3)C2=O)c1`, for which the Potency was 7.94 µM (active).

On to `CCOc1ccc(C2SCC(=O)Nc3c2c(C)nn3C2CCOC(C)(C)C2)cc1` (stereo not given), for which the activity, negative = inhibition result is “inactive”. As to `O=[N+]([O-])c1cnc2ccc3ccccc3c2c1`, the Potency was 50.1 µM (active). For `COc1ccc(-n2c(O)c(C(C)=Nc3ccc4c(c3)CCC4)c(=O)[nH]c2=O)cc1`, the activity, negative = inhibition entry is “inactive”. Regarding `Cc1cc2ccccn2c1C(C[N+](=O)[O-])c1c(F)cccc1Cl` (stereo not given), the Potency is 44.7 µM (active). For the compound `CN1CCN(c2cc(N3CCNCC3)ccc2[N+](=O)[O-])CC1`, the activity, negative = inhibition was -17.5% [at 59 µM] (inactive). Take `COC(=O)C1=C(c2ccc(Cl)c(C(F)(F)F)c2)C[C@@H]2CC[C@H]1N2C(=O)NC1CC1`: the activity, negative = inhibition was 7.94% [at 0.501 µM] (inactive). On to `Cc1ccc(-c2cc(C(=O)N3CCC4(CC3)OCCO4)no2)cc1`, for which the activity, negative = inhibition entry was “inactive”. Regarding `COc1ccccc1CN1CCN(C(=O)Cc2ccccc2)CC1`, the Potency was 17.8 µM (active). Take `C/C=C/CC1(CC)C(=O)NC(=S)NC1=O`: the activity, negative = inhibition entry is “inactive”. With `Cn1c(O)c(C=Nc2ccc3c(c2)CCC3)c(=O)n(C)c1=O`, the activity, negative = inhibition result was “inactive”. Take `c1ccc(Cc2nn3c(Cn4cnc5ccccc54)nnc3s2)cc1`: the Potency is 3.16 µM (active). Regarding `O=C(c1ccccc1[N+](=O)[O-])N1CCC2(CC1)OCCO2`, the activity, negative = inhibition result is “inactive”. The same measure, in the same setting: the result for `COC(=O)CN1C(=O)C2(C(C(=O)OC)=C(N)Oc3ccccc32)C2=C1CC(C)(C)CC2=O` (stereo not given) reads “inactive”. Same read-out and setting: the result for `O=C(CCCn1c(=O)[nH]c2cc(Cl)ccc2c1=O)N1CCC2(CC1)OCCO2` reads “inactive”; that for `COC(=O)C1=C(c2cccc(OCc3ccccc3)c2)C[C@@H]2CC[C@H]1N2C(=O)NCc1ccc(Br)cc1`, -5.98% [at 0.501 µM] (inactive). `CN1CCC(N(C)Cc2cccnc2)CC1`: the Potency is 3.16 µM (active). As to `Cc1nn(Cc2ccccc2Cl)c(Cl)c1C(=O)OC(C(=O)NC(N)=O)C(C)C` (stereo not given), the activity, negative = inhibition result was “inactive”. The same measure, in the same setting: the result for `CSc1nc2ccc(C)cc2c(=O)n1-c1cccnc1` reads “inactive”. With `COc1ccc(CN2CCN(c3ccccc3F)CC2)c(OC)c1`, the Potency is 11.2 µM (active). With `O=C(COC(=O)c1ccccc1)Nc1ccc(Cl)cc1C(=O)c1ccccc1`, the activity, negative = inhibition entry was “inactive”. In the case of `O=c1[nH]c(=O)n(CCc2ccccc2)c(O)c1/C=N/N1CCOCC1`, the activity, negative = inhibition entry is “inactive”. On the same count and under the same terms, with `CCCCCn1c(=O)c(C(=O)NCc2ccccn2)c(O)c2ccccc21` the entry was “inactive”; with `CCOC(=O)C1CN(C)CCC1=O` (stereo not given), 26.6% [at 2.33 µM] (inactive).

For `O=c1[nH]c(=O)n(-c2ccccc2)c(O)c1C=NC12CN3CN(CN(C3)C1)C2`, the activity, negative = inhibition entry is “inactive”. Same read-out and setting: with `CN1CCN(/N=C/c2c[nH]c3ccccc23)CC1` the entry was “inactive”; with `CCCCCn1c(=O)c(C(=O)Nc2c(C)n(C)n(-c3ccccc3)c2=O)c(O)c2ccccc21`, “inactive”; with `COC1=C[C@@H]2[C@@H]3Cc4ccc(OC)c(O)c4[C@]2(CCN3C)CC1=O`, “inactive”. Turning to `COc1ccc2c(c1O)-c1cccc3c1[C@@H](C2)N(C)CC3`, the Potency was 7.94 µM (active).

As for `CCC(=NCCCO)c1c(O)n(-c2ccc(OC)cc2)c(=O)[nH]c1=O`, the activity, negative = inhibition entry is “inactive”. For the compound `CCCC(C)n1[nH]c(=O)c2c1NC(=O)CSC2c1ccc(OC)c(OC)c1` (stereo not given), the activity, negative = inhibition entry is “inactive”. Turning to `O=C(N/N=C/c1c(O)n(Cc2ccccc2)c(=O)[nH]c1=O)c1ccccc1`, the activity, negative = inhibition result was “inactive”. Consider `OC1/C(=C/c2ccc(C(F)(F)F)cc2)N2CCC1CC2` (stereo not given), for which the activity, negative = inhibition result was “inactive”.

For the compound `N#CC(C#N)=Cc1cc(O)c(O)c([N+](=O)[O-])c1`, the Potency was 14.1 µM (active) and 15.8 µM (active). For the compound `COc1ccc(C(=O)C2CN(C)CC2C(=O)c2ccc(OC)cc2)cc1` (stereo not given), the activity, negative = inhibition entry is “inactive”. Still for that read-out and setting: with `CNP1(NC)=Nc2nn(-c3ccccc3)c(N)c2C(c2ccccc2)=N1` the entry was “inactive”; with `CC(C)Nc1nc(Cl)nc(NC(C)C)n1`, “inactive”. On the same count and under the same terms, with `OCC#CC[N+]1(CC#Cc2ccccc2)CCCC1` the entry was “inactive”; with `Cc1cccc(OP(=O)(Oc2cccc(C)c2)OC(c2ccccc2)C(F)(F)F)c1` (stereo not given), “inactive”. Regarding `COc1ccc(-c2nn(CCC#N)cc2C(=O)Nc2ccc(C(C)=O)cc2)cc1`, the activity, negative = inhibition result is “inactive”. Same read-out and setting: the result for `O=C(NCC(c1cccnc1)N1CCN(c2ccccc2)CC1)Oc1ccccc1` (stereo not given) reads “inactive”; that for `O=C(O)c1ccccc1NC(=O)C1C2CCC(O2)C1C(=O)O` (stereo not given), -2.22% [at 0.501 µM] (inactive). The same measure, in the same setting: the result for `C=CCN(CC=C)C(=O)Nc1ccc(OCC)cc1` reads “inactive”. The same measure, in the same setting: with `CC(=O)Nc1ccccc1C(=O)OCC(=O)c1cccc2ccccc12` the entry was “inactive”. As to `C[N+]1(C)CCOC(O)(c2ccc(-c3ccc(C4(O)C[N+](C)(C)CCO4)cc3)cc2)C1` (stereo not given), the Potency entry was “inactive and 50.1 µM (active) and 20 µM (active)”.

As for `CN1CCN(Cc2ccccc2C(F)(F)F)CC1`, the activity, negative = inhibition is -12.5% [at 59 µM] (inactive).

For `CC(C)c1ccc(O)c(CN2CCN(c3ccccc3)CC2)c1`, the activity, negative = inhibition entry was “inactive”. The same measure, in the same setting: the result for `CC[N+]1(CCOC(=O)C(O)(c2ccccc2)c2ccccc2)CCCCC1` reads -33.9% [at 12.7 µM] (inactive). The same measure, in the same setting: the result for `O=c1[nH]c(=O)n(-c2ccc(F)cc2)c(O)c1C=NCCN1CCCCC1` reads “inactive”; that for `CSC1=NP(=S)(SC)N(C)c2nc3n(c21)CCC3` (stereo not given), “inactive”. Same read-out and setting: the result for `O=C1C2(Cl)C3(Cl)C4(Cl)C(Cl)(Cl)C5(Cl)C3(Cl)C1(Cl)C5(Cl)C24Cl` (stereo not given) reads -1.92% [at 0.501 µM] (inactive); that for `C[C@@]12CC[C@H]3[C@@H](CC[C@]4(O)C[C@H](O)CC[C@@]34C=O)[C@]1(O)CC[C@@H]2C1=CC(=O)OC1`, 21.4% [at 21.5 µM] (inactive). `CN(C)c1ccc(NC(=O)CN2C3CCCC2CC(NC(=O)c2ccccc2)C3)cc1` (stereo not given): the Potency was 50.1 µM (active). In the case of `O=C(O)C1CSC(c2cccnc2)N1` (stereo not given), the Potency was 3.55 µM (active).

Take `CCN1C[C@]2(COC)C(O)C[C@H](OC)[C@@]34C5C[C@]6(O)C(OC)C(O)[C@](OC(C)=O)(C5C6OC(=O)c5ccccc5)C(C(OC)C23)C14` (stereo not given in full): the activity, negative = inhibition is -10.7% [at 2.33 µM] (inactive). Consider `CN(C)CCN(CC1CCCN(Cc2ccccc2F)C1)C(=O)Cc1ccc(F)c(F)c1` (stereo not given), for which the activity, negative = inhibition entry was “inactive”. With `CN(C)P(=S)(Nc1ccccc1)C(Cl)(Cl)Cl` (stereo not given), the activity, negative = inhibition entry was “inactive”. Still for that read-out and setting: with `COC(=O)C1=C(c2ccc(C(C)=O)cc2)C[C@@H]2CC[C@H]1N2C(=O)NCCNC(C)=O` the figure was 23.2% [at 2.33 µM] (inactive); with `CCOCCc1c(O)[nH]c(=S)[nH]c1=O`, “inactive”; with `CCC(=NCCc1ccccc1)c1c(O)n(C2CCCCC2)c(=O)[nH]c1=O`, -19.9% [at 59 µM] (inactive). The same measure, in the same setting: with `NCC(O)c1ccc(O)cc1` (stereo not given) the figure was -5.15% [at 2.33 µM] (inactive) and 25.4% [at 12.7 µM] (inactive); with `Cc1ccc(N(C)C(=O)Oc2cccc3ccc(C)nc23)cc1`, “inactive”; with `CCOP(=S)(OCC)C(O)CCCCCn1c(=O)c(F)cn(C2CCCO2)c1=O` (stereo not given), 6.51% [at 0.501 µM] (inactive). In the case of `CCC(=O)CC(c1ccc([N+](=O)[O-])cc1)c1c(O)c2ccccc2oc1=O` (stereo not given), the activity, negative = inhibition result was “inactive”. Still for that read-out and setting: the result for `Nc1ccc(C(=O)N/N=C2/CN3CCC2CC3)cc1` reads “inactive”. Take `c1ccc2sc(SNC3CCCCC3)nc2c1`: the Potency is 1.78 µM (active). Still for that read-out and setting: the result for `CCOc1cc(N2CCOCC2)c(OCC)cc1NC(=O)C1=NN(c2cccc(C)c2)C(=O)CC1` reads 11.2 µM (active).

Regarding `CCCC[N+]1(C)C2CC(OC(=O)C(CO)c3ccccc3)CC1C1OC12` (stereo not given), the activity, negative = inhibition entry is “inactive”. In the case of `CCOC(=O)C1(Cc2ccc(Cl)cc2)CCN(C(C)CCn2cccn2)CC1` (stereo not given), the activity, negative = inhibition result is “inactive”. Still for that read-out and setting: with `O=C(Nc1ccc(Cl)cc1C(=O)c1ccccc1)c1cc(Cl)cc(Cl)c1` the figure was -10.5% [at 59 µM] (inactive).
